# Tb PYK inh: blocks Trypanosoma brucei pyruvate kinase; Q57TT1; 410,000 compounds, 0.12% hits; Potency, µM (highest dose often 76.8 µM), inactives show top-dose activity, negative = inhibition, most hits filed as inhibitors; AID 624173; TbPYK enzyme, Kinase-Glo Plus ATP luminescence, 45 min; also: potency is read from the fitted curve at half-maximal effect; % is scaled to controls: 0 for no effect and ±100 for the full control effect; nearly all actives have a fitted effect of over 50% in size
#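 T. brucei PYK with substrate was exposed to pin-transferred compounds across a concentration series, then started with 130 uM ADP (final). After 45 min at room temperature, Kinase-Glo Plus luminescence was read, normalized and curve-fitted.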
# NS1 inh: blocks influenza NS1 protein function. Potency, µM (doses to about 46.1 µM), without a hit: at the highest dose activity, positive = more growth. AID 2326. 270,000 compounds, 0.4% hits; calls by dose curve; also: potency is read from the fitted curve at half-maximal effect; actives are rising curves; nearly all actives have a fitted effect of over 50% in size
#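 Compounds were scored for reversing the slow growth caused by influenza A NS1 in S. cerevisiae, measured by optical density at 600 nm. Assay medium contained 2% galactose at pH 6.0; NS1-free yeast of the same strain were the positive control.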
# LmPK inhibitor: inhibitors of Leishmania mexicana pyruvate kinase. Potency, µM (doses to about 57.5 µM), for inactives: at the top dose activity change, negative = inhibition, usual class: inhibitors. purified LmPK, Kinase-Glo ATP luminescence, 1 h. 290,000 compounds, 0.37% hits; also: potency is read from the fitted curve at half-maximal effect; % is scaled to controls: 0 for no effect and ±100 for the full control effect
# Target sequence (Q27686 whole entry, looked up): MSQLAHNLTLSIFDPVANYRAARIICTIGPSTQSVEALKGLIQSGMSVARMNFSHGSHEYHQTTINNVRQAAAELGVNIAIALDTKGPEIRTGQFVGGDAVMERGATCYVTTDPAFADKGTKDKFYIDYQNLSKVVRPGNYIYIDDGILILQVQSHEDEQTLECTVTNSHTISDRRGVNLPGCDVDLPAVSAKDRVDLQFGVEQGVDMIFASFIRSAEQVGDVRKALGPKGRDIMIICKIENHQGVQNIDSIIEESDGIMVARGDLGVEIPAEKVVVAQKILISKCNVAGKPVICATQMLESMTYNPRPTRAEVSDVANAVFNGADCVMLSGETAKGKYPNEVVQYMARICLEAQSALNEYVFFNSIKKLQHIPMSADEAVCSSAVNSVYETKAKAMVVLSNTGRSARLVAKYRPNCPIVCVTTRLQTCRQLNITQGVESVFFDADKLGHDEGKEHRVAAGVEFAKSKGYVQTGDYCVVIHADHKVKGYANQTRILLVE
#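 ATP generated from ADP (0.1 mM) and PEP (0.5 mM) by 0.1 nM LmPK over 1 h at room temperature (pH 7.2 imidazole buffer) was detected by coupled luciferase luminescence. Values were normalized to uninhibited and no-enzyme wells.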
# Cycloheximide cs: affects cycloheximide protein synthesis inhibition readout, counter-screen. cell reporter, cycloheximide protein synthesis inhibition counterscreen. max response, %. 300,000 compounds, 12% hits. AID 2314; in the data active = max response mostly above about 13%, no sharp cut-off; inactive = mostly below about 14%; also: read at 38.3 µM for the half of the compounds with a filed dose; 0% is about no effect
# SARS PLP yeast: SARS-CoV PLP inhibition in yeast; S. cerevisiae expressing SARS-CoV PLpro, growth rescue; Potency, µM (titrated, usually from 32.9 µM), inactives show at the highest dose activity, positive = growth rescue, usual class: activators; 330,000 compounds, 0.19% hits; calls by dose curve; also: potency is read from the fitted curve at half-maximal effect; 0% is about no effect; nearly all actives have a fitted effect of over 55% in size
# Shiga toxin inh: blocks Shiga toxin action in Vero cells | 290,000 compounds, 9.2% hits | inhibition, % at 38.7 µM | Vero cells, Shiga toxin protein synthesis inhibition reporter; in the data active = inhibition mostly above about 28%, no sharp cut-off; inactive = mostly below about 43%; also: 0% is about no effect
# * = called active by the depositor; · = no result shown. Only a selection was taken, and hits are over-represented in it overall. Unless noted, calls follow the shape of the dose curve; as a rule, active = well fitted curve in the direction sought with a large enough effect; inconclusive = small, poorly fitted or top-dose-only effect, or another doubt; inactive = no such curve, though single readings can be large; an effect the other way counts as inactive or inconclusive.
SMILES,Tb PYK inh,NS1 inh,LmPK inhibitor,Cycloheximide cs,SARS PLP yeast,Shiga toxin inh
COc1ccc(C(=O)Nc2ccc(N3CCN(C)CC3)cc2)cc1,2%,-24%,3%,48*,-3%,·
O=C(COC(=O)C1CCCCC1)Nc1cccc(F)c1,-4%,·,·,·,-14%,·
COc1cc(Cl)c(NC(=O)c2cc(CN3CCCC3)on2)c(OC)c1,-14%,·,·,·,·,·
Cc1ccc(S(=O)(=O)Oc2ccc(/C=N/NC(=O)c3nn(C)cc3Cl)cc2)cc1,2%,-4%,2%,9,3%,21
Cc1ccc2cc(CCNC(=O)c3cccs3)c(=O)[nH]c2c1C,1%,-6%,-2%,45*,-11%,47*
Cc1ccc2cc(CNC(C)(C)C)c(=O)[nH]c2c1,2%,-3%,2%,18*,-5%,-5
O=C(O)c1cccc(COc2ccccc2Cl)c1,-17%,-91%,14µM*,14*,-14%,19*
Cc1ccc(S(=O)(=O)N2C[C@H]3[C@H]4C(=O)N(C)C(=O)[C@H]4CC(=O)[C@H]3[C@@H]2c2ccccc2Cl)cc1,-10%,·,·,·,·,·
CC(C)[C@H](NC(=O)c1ccco1)C(=O)OCC(=O)N1CCc2ccccc21,-1%,-24%,1%,14*,0%,73*
CCn1cc(/C=N\NC(=O)c2ccccc2Cl)cn1,5%,3%,-5%,16,9%,4
CCOc1ncccc1C(=O)OCC(=O)c1ccc(C)c(C)c1,-7%,·,-5%,43*,0%,70*
COc1ccc(S(=O)(=O)NCC(c2cccs2)S(=O)(=O)c2ccccc2)cc1OC (centres undefined),-6%,·,·,·,·,·
Cc1cc(C(=O)COC(=O)c2ccc(O)cc2)c(C)n1-c1ccccc1F,-3%,·,4%,42*,1%,107*
S=C(Nc1ccc2nccnc2c1)N1CCCC1,1%,-3%,-6%,28*,1%,53
O=C(c1ccncc1)N1CCN(S(=O)(=O)c2ccccc2Br)CC1,0%,·,·,·,-3%,·
Cc1nc(C)c(-c2ccc(SCC(=O)Nc3ccc(Cl)c(Cl)c3)nn2)s1,-1%,·,·,·,·,·
Oc1ccc(/C=N\Nc2nncc(-c3ccccc3)n2)cc1,5%,5%,-2%,23*,4%,51*
CCc1ccc(CNC(=O)CN2CCSc3ccccc32)cc1,-5%,·,·,·,·,·
O=C(Nc1ccc(N2CCOCC2)nc1)c1cccs1,-12%,·,-4%,38*,3%,57*
COCC1CCCCN1C(=O)c1cccc(OC2CCN(S(C)(=O)=O)CC2)c1 (centres undefined),6%,1%,0%,16*,0%,16
COc1ccc(C(=O)CC(=O)C(=O)Nc2ccccc2Cl)cc1,-4%,9%,6%,-3,8%,-10
C/C(N)=C(/C#N)C(=O)COc1ccc(Cl)cc1Cl,-6%,·,0%,48*,-2%,47
Cc1ccc(C(=O)Nc2ccc(C(F)(F)F)n(C)c2=O)cc1,0%,2%,7%,45*,1%,87*
N#C/C(=C(/O)COC(=O)c1ccc(C#N)cc1)c1nc2ccccc2s1,-22%,-3%,2%,2,5%,-3
N/C(=N\OC(=O)Cc1ccc(-c2ccccc2)cc1)c1cccc([N+](=O)[O-])c1,0%,17%,3%,-2,3%,-19
SMILES,Tb PYK inh,NS1 inh,LmPK inhibitor,Cycloheximide cs,SARS PLP yeast,Shiga toxin inh
CCN(C(=O)Cn1c(=O)n(Cc2ccc3c(c2)OCO3)c(=O)c2ccc(C(=O)NC3CCCCC3)cc21)c1cccc(C)c1,0%,·,·,·,·,·
CCc1cc(CNC(=O)c2cccc(OC3CCN(S(C)(=O)=O)CC3)c2)on1,6%,·,·,·,·,·
COc1ccc(Nc2ncc(C#N)c(N)n2)c(OC)c1,-1%,-33%,-2%,20*,-2%,70*
COc1ccc(C(=O)NNC(=O)c2ccc3ccccc3c2)cc1,6%,·,·,·,·,·
COCc1cc(C)nc(SCc2ccc([N+](=O)[O-])cc2)c1C#N,-3%,18%,-2%,5,6%,·
O=C(Nc1cccc(F)c1)c1ccc(CSc2ccccc2)o1,3%,-65%,2%,55*,-65%,95*

# High-throughput results from PubChem BioAssay.
